Drawing on article PMC7862700, “An all-to-all approach to the identification of sequence-specific readers for epigenetic DNA modifications on cytosine”, this text covers binding signal for one sequence.

Holding throughout (assay): DAPPL (digital affinity profiling via proximity ligation, sequencing); 10 mM Tris-HCl pH 7.5, 50 mM NaCl, 1 mM DTT, 4% glycerol, room temperature, 30 min; GST-TFs on glutathione beads, 16-mer random dsDNA library, 0.1% formaldehyde crosslink after washing; high values mean tight binding
Common to all, as to details: protein: recombinant; tags: N-terminal GST; dsDNA, one strand shown

The target in one test is T1, ELK1 (Homo sapiens, UniProt P19419 1-428).
T1 sequence: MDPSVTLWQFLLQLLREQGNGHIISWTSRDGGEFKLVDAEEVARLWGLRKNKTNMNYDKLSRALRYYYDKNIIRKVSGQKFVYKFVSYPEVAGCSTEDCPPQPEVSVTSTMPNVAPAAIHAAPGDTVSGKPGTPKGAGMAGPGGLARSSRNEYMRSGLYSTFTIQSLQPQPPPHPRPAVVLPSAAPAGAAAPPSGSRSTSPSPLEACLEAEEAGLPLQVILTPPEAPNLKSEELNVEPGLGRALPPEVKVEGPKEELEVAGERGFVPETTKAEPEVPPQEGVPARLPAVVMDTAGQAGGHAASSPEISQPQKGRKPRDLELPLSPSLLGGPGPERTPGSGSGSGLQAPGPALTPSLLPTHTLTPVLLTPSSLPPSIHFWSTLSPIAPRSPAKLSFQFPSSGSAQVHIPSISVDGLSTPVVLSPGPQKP
Put shortly:
(§1)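 Binding signal is given per hexamer as its read frequency for a factor divided by its frequency in the tag-only sample. GST-fused human transcription factors were expressed in yeast, captured on glutathione beads, barcoded with DNA and pooled with that sample, then incubated with 200 nmole of a 16-mer random double-stranded DNA library in Tris/NaCl/DTT/glycerol buffer for 30 min at room temperature. The pools were then washed, crosslinked, proximity-ligated, amplified by PCR and sequenced on an Illumina NextSeq500.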

A further test addresses T2, ERG (Homo sapiens, UniProt P11308 1-479).
T2 sequence: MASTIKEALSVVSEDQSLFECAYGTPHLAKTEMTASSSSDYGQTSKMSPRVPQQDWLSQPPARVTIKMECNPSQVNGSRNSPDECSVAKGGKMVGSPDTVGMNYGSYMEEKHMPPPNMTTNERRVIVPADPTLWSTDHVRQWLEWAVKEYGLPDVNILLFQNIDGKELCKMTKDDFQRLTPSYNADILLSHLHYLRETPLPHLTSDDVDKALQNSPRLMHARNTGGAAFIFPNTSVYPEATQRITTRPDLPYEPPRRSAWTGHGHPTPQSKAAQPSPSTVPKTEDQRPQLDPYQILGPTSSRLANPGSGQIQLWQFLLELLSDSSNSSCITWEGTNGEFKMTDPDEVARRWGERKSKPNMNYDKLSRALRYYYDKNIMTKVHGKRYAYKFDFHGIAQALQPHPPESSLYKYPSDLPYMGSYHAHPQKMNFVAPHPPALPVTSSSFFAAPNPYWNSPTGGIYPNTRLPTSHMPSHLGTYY
In outline: as §1

The next test has as its target ELF1 (Homo sapiens, UniProt P32519 1-619). In outline: as §1
Another test has as its target SPIB (Homo sapiens, UniProt Q01892 1-262). Put shortly:
as §1

For another test, the target named is T3, FEV (Homo sapiens, UniProt Q99581 1-238).
T3 sequence: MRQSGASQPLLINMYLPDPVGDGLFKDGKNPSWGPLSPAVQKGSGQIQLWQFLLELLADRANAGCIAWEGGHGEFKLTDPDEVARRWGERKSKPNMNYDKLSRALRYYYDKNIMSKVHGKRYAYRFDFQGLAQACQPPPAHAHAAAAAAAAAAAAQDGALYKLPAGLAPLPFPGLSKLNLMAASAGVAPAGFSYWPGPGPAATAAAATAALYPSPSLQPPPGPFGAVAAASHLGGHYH
In outline: as §1

A further test concerns the target T4, SPIC (Homo sapiens, UniProt Q8N5J4 1-248).
T4 sequence: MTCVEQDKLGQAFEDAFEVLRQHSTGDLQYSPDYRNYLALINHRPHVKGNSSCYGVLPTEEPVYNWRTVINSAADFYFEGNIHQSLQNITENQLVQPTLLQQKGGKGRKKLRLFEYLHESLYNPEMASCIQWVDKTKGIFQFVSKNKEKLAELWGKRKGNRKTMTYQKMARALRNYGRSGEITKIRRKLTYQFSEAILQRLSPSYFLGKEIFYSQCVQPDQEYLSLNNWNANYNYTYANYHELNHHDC
Put shortly: as §1

The target in another test is ELF4 (Homo sapiens, UniProt Q99607 1-663). Put shortly: as §1
Sequence of ELF4 (Q99607 whole entry): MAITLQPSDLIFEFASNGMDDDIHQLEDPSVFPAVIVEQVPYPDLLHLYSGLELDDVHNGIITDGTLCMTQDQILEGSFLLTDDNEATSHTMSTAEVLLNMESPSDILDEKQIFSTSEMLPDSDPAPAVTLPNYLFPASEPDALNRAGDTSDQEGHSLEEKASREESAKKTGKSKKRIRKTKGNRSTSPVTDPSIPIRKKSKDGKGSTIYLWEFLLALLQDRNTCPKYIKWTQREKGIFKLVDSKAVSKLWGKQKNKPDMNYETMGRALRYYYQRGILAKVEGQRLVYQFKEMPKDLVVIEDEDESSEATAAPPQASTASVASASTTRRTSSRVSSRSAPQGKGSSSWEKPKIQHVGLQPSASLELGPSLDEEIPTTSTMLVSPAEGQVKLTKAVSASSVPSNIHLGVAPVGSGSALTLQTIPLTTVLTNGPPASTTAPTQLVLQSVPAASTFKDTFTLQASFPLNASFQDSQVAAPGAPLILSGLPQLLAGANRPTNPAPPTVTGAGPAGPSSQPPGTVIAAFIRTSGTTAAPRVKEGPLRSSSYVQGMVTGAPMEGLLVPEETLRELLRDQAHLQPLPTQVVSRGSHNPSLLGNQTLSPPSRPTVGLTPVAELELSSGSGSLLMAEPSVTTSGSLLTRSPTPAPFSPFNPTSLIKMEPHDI
The next test addresses T5, ETV2 (Homo sapiens, UniProt O00321 1-342).
T5 sequence: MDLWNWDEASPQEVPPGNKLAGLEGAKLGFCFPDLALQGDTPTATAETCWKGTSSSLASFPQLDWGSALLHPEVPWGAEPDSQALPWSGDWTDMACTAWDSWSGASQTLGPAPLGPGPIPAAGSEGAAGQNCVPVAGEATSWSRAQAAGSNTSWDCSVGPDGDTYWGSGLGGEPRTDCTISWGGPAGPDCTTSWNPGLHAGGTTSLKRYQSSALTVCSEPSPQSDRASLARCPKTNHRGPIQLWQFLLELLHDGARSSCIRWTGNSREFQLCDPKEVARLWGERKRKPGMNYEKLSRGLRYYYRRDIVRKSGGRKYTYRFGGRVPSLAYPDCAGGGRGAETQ
In outline: as §1

The next test concerns the target CRX (Homo sapiens, UniProt O43186 1-299). Put shortly: as §1
The target of the next test is T6, ETV3L (Homo sapiens, UniProt Q6ZN32 1-361).
T6 sequence: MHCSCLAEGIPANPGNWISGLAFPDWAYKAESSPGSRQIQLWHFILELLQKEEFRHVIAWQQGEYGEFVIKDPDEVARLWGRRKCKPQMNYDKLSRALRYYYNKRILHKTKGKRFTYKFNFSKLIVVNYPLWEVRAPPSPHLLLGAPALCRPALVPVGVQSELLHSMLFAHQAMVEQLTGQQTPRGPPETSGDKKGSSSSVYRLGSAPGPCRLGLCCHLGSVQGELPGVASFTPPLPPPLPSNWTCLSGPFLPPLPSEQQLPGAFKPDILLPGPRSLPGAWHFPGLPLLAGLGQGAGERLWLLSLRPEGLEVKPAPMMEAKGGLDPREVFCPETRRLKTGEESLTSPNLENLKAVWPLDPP
In outline:
as §1

A further test has as its target T7, ETV7 (Homo sapiens, UniProt Q9Y603 1-341).
T7 sequence: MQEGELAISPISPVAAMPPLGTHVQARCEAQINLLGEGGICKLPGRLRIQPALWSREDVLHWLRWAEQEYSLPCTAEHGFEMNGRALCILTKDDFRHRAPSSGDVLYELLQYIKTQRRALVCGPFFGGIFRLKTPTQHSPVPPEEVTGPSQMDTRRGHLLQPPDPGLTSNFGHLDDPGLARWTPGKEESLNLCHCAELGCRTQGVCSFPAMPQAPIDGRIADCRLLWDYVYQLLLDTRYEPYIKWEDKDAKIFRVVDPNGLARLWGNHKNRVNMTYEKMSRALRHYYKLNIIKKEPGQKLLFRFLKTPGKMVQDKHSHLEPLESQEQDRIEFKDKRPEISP
Put shortly: as §1

In another test the target is T8, ETV3 (Homo sapiens, UniProt P41162-2 1-143).
T8 sequence: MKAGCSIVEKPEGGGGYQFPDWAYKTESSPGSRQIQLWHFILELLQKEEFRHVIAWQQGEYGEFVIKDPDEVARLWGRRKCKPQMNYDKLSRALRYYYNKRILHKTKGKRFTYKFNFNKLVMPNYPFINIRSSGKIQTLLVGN
In outline: as §1

Sequence of CRX (O43186 whole entry): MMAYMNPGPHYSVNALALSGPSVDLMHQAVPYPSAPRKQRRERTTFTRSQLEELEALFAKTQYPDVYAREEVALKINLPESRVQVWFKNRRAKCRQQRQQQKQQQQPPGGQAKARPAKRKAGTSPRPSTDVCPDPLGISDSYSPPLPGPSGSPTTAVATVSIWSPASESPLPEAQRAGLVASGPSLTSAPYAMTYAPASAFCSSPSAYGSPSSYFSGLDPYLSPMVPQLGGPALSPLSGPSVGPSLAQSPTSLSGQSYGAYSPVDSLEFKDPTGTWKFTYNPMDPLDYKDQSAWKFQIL
Sequence of ELF1 (P32519 whole entry): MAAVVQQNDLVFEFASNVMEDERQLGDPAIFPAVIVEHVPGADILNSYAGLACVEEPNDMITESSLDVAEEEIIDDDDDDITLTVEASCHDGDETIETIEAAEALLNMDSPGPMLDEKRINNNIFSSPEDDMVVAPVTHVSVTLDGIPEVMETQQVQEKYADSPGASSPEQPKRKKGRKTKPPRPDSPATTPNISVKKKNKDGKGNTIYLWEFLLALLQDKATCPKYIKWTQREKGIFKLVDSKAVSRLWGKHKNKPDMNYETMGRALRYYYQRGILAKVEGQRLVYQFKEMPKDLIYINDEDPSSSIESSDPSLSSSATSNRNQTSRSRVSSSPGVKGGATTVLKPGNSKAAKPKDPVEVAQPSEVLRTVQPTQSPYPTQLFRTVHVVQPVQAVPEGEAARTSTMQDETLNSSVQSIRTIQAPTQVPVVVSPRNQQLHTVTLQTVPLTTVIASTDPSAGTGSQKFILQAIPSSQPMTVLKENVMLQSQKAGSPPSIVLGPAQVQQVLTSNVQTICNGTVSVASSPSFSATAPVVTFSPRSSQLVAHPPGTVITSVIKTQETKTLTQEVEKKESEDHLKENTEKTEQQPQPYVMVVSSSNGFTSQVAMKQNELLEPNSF
Sequence of SPIB (Q01892 whole entry): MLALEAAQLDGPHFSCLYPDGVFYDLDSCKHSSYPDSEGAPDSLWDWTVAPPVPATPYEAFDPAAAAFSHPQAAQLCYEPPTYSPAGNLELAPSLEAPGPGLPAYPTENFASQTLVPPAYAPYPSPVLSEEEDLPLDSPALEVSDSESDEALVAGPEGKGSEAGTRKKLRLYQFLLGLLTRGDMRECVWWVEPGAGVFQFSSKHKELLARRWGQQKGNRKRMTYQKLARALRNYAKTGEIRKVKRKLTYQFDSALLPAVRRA

As to TAGGCA, the binding signal is 1.03 fold enrichment (6-mer frequency, TF over GST control) with ELK1; 1.06 fold enrichment (6-mer frequency, TF over GST control) in the test with ERG; 1.02 fold enrichment (6-mer frequency, TF over GST control) with ELF1; 1.02 fold enrichment (6-mer frequency, TF over GST control) with SPIB; 1.05 fold enrichment (6-mer frequency, TF over GST control) with FEV; 1.11 fold enrichment (6-mer frequency, TF over GST control) in the test with SPIC. In addition, the binding signal is 1.01 fold enrichment (6-mer frequency, TF over GST control) with ELF4; 1.19 fold enrichment (6-mer frequency, TF over GST control) with ETV2; 1.08 fold enrichment (6-mer frequency, TF over GST control) in the test with CRX; 1.02 fold enrichment (6-mer frequency, TF over GST control) with ETV3L; 1.06 fold enrichment (6-mer frequency, TF over GST control) with ETV7; 1.01 fold enrichment (6-mer frequency, TF over GST control) in the test with ETV3.
